Bioassay records: PubChem BioAssay, National Center for Advancing Translational Sciences (NCATS)
p53ts 39C kill = kills p53ts cells at the nonpermissive temperature; H1299-p53A138V viability at 39C, ATP luminescence, 24 h; Potency, µM (top dose mostly 46.1 µM), hits mostly cytotoxic; hit rate 1.5% among 130,000; also: nearly all actives have a fitted effect of over 55% in size
Luciferase inh = inhibitors of firefly luciferase. P08659. purified firefly luciferase, luminescence, 8 min. Potency, µM (doses to about 57.1 µM), hits mostly inhibitors. hit rate 2.2% among 72,000; also: nearly all actives have a fitted effect of over 40% in size
Target sequence (P08659 whole entry, looked up): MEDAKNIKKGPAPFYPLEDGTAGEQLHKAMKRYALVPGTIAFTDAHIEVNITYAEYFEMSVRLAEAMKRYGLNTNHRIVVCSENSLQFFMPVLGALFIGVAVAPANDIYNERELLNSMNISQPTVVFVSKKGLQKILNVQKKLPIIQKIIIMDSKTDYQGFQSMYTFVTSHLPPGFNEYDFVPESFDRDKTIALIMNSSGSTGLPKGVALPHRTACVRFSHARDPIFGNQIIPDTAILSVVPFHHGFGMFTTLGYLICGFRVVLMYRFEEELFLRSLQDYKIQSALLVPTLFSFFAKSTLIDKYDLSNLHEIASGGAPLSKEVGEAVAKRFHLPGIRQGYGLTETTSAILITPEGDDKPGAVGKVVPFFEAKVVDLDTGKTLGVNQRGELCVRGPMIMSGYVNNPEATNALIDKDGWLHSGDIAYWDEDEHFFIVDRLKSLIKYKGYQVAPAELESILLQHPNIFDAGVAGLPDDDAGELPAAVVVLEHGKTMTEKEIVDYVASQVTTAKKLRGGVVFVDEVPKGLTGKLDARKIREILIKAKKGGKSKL
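Firefly luciferase (PKLight detection mix) with 10 uM ATP in pH 7.2 imidazole buffer (KCl, MgCl2, Tween 20, BSA). Compounds tested across a concentration series (qHTS). Luminescence read after 8 min at ambient temperature.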
Peg3 imprint = induces erasure of genomic imprints in mouse ES cells; mouse ES Peg3-LacZ reporter, beta-gal luminescence, 40 h; Potency, µM (doses to about 60.7 µM), hits mostly activators; hit rate 0.02% among 110,000; AID 1948
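Readout: BetaGlo luminescence (5 min, room temp) for LacZ from the normally silent maternal Peg3 allele in female Peg3LacZ-Neo ES cells. Cells 300/well, 40 h, 37C, 5% CO2. Data normalized per plate to negative controls.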
p53ts 32C kill = p53ts cell cytotoxicity, permissive temperature. H1299-p53A138V at 32C, ATP luminescence viability, 24 h. Potency, µM (series often up to 46.1 µM), most hits filed as cytotoxic. hit rate 0.93% among 130,000. AID 924; also: nearly all actives have a fitted effect of over 55% in size
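Cells: H1299 p53ts (A138V), 600/well, pre-incubated 16–30 h at 37C. Cpd up to 46 uM, 24 h, 32C. Readout: ATPlite luminescence, 20 min RT. Normalization: DMSO vs tamoxifen 100 uM. AC50 by Hill equation.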
Tau filament bind = binders of human tau filaments; recombinant tau filaments, thioflavin S fluorescence, 15 h; filaments grown with octadecylsulfate alongside compound; Potency, µM (top dose mostly 57.1 µM); hit rate 2% among 71,000; AID 596;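 also: actives lower thioflavin S fluorescence by blocking filaments or displacing dye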
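Thioflavine S fluorescence (ex 450, em 510 nm) reports filaments formed from 1 uM human tau plus 30 uM ODS over 15 h at 37 C (10 mM HEPES pH 7.4, 100 mM NaCl, 5 mM DTT); compounds displacing dye or blocking filaments lower signal.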
A number is an active result; ! = not active in a repeat; [ ] = remark or other dose. In the library only some 3.4% were active in any assay of this set; here they are far more common. Calls follow the shape of the dose curve; as a rule, active = well fitted curve in the direction sought with a large enough effect; inconclusive = small, poorly fitted or top-dose-only effect, or another doubt; inactive = no such curve, though single readings can be large; an effect the other way counts as inactive or inconclusive.

`COc1cc(C(=O)Nc2ccc3[nH]c(=O)sc3c2)cc(OC)c1OC` gave p53ts 39C kill inactive, Peg3 imprint inactive[10.9 µM] and p53ts 32C kill inactive.
For OC(CNCc1ccco1)Cn1c2ccccc2c2ccccc21 (configuration not stated) the results were p53ts 39C kill 13µM, Luciferase inh inactive, Peg3 imprint inactive, p53ts 32C kill inconclusive and Tau filament bind inactive.
Screening CCN1CCN(c2cc(C)c3cc(NC(=O)c4cc(Br)ccc4Cl)ccc3n2)CC1 returned p53ts 39C kill 13µM, Peg3 imprint inactive[10.9 µM] and p53ts 32C kill inconclusive.
Oc1c(CN2CCN(c3ccccc3)CC2)cc(Br)c2cccnc12 was read as p53ts 39C kill inconclusive, Luciferase inh inactive[11.4 µM], Peg3 imprint inactive[10.9 µM], p53ts 32C kill inactive[9.22 µM] and Tau filament bind inconclusive.
O=C(Nc1cccc(Cl)c1)c1cc(-c2ccc3c(c2)OCCO3)on1 was read as p53ts 39C kill 3.98µM, Peg3 imprint inactive[10.9 µM] and p53ts 32C kill inconclusive.
CCCCC(CC)Cn1c2nc3ccccc3nc2c2c(=N)oc(C)nc21 (configuration not stated) was read as p53ts 39C kill inactive, Luciferase inh inactive, Peg3 imprint inactive, p53ts 32C kill inactive and Tau filament bind 2.51µM.
For c1ccc2c(c1)C(=NCC1CCCO1)NC2=NCC1CCCO1 (configuration not stated) the results were p53ts 39C kill inactive, Luciferase inh inactive, Peg3 imprint inactive, p53ts 32C kill inactive and Tau filament bind inactive.
Screening CCN1CCN(c2nc3ccccc3nc2C(C#N)C(=O)OCc2ccccc2)CC1 (configuration not stated) returned p53ts 39C kill inactive, Luciferase inh inactive, Peg3 imprint inactive, p53ts 32C kill inactive and Tau filament bind 1.26µM.
Screening O=C(O)c1ccncc1.O=C(O)c1ccncc1.[Cl][Pt]([Cl])([Cl])[Cl] returned p53ts 39C kill inactive[9.22 µM], Luciferase inh inactive[11.4 µM], Peg3 imprint inactive[10.9 µM], p53ts 32C kill inactive[9.22 µM] and Tau filament bind inactive[11.4 µM].
Clc1ccc(-c2nnc(-c3ccccc3)o2)c(Cl)c1 was read as p53ts 39C kill 10µM, Luciferase inh 2µM, Peg3 imprint inactive, p53ts 32C kill 7.9µM and Tau filament bind inactive.
`Cc1ccc(-c2cc(C(=O)N3CCOCC3)c3ccccc3n2)cc1` gave p53ts 39C kill inconclusive, Luciferase inh 12.6µM, Peg3 imprint inactive, p53ts 32C kill inconclusive and Tau filament bind inactive.
COC(=O)c1sc2nc(N3CCCCC3)c3c(c2c1N)CC(C)(C)N(C)C3 was read as Luciferase inh inactive.
`N#CC(=C(/N)Sc1ccccc1N)/C(C#N)=C(/N)Sc1ccccc1N` gave p53ts 39C kill inactive, Luciferase inh inactive, Peg3 imprint inactive, p53ts 32C kill inactive and Tau filament bind inconclusive.
Cc1cccc(N2C(=O)CS(=O)(=O)C23C(=O)N(Cc2c(F)cccc2Cl)c2ccccc23)c1 (configuration not stated) was read as p53ts 39C kill inactive, Peg3 imprint inactive[10.9 µM] and p53ts 32C kill inactive.
`CCOC(=O)c1c(C)n(-c2ccccc2)c2ccc(OC(=O)COc3ccc(Cl)cc3)cc12` gave p53ts 39C kill inactive, Peg3 imprint inactive[10.9 µM] and p53ts 32C kill inactive.
For COc1cccc(C(=O)NCCSc2c(-c3ccc(F)cc3)[nH]c3ccccc23)c1OC the results were p53ts 39C kill inactive, Peg3 imprint inactive[10.9 µM] and p53ts 32C kill inactive.
`CCOc1ccccc1NC(=O)c1sc2nc(-c3ccc(OC)cc3)ccc2c1N` gave p53ts 39C kill 4µM, Peg3 imprint inactive[10.9 µM] and p53ts 32C kill 6.3µM.
`c1ccncc1` gave p53ts 39C kill inactive, Peg3 imprint inactive, p53ts 32C kill inactive[1.84 µM] and Tau filament bind inactive.
Screening O=C(NC1CCCCC1)c1cnn2c(C(F)(F)F)cc(-c3ccco3)nc12 returned p53ts 39C kill inactive, Luciferase inh inactive, Peg3 imprint inactive, p53ts 32C kill inactive and Tau filament bind 10µM.
C/C(=N\O)c1ccc(N2C(=O)C3CC=C(Cl)CC3C2=O)cc1 (configuration not stated) was read as p53ts 39C kill inactive, Luciferase inh inactive, Peg3 imprint inactive, p53ts 32C kill inactive and Tau filament bind 3.16µM.
`CCN(CC)S(=O)(=O)c1cccc(-c2nnc(SCC(=O)c3cc(C)n(C)c3C)o2)c1` gave p53ts 39C kill inactive, Luciferase inh inactive, Peg3 imprint inactive, p53ts 32C kill inactive and Tau filament bind inactive.
For CN=c1scc(C)n1/N=C/c1ccc(O)cc1O the results were p53ts 39C kill 5µM, Luciferase inh 4µM, Peg3 imprint inactive, p53ts 32C kill 5µM and Tau filament bind inactive.
Screening CCc1ccc(OCC(=O)Nc2ccc(Cl)c(-c3nc4cc(C)cc(C)c4o3)c2)cc1 returned p53ts 39C kill inactive, Peg3 imprint inactive[10.9 µM] and p53ts 32C kill inactive.
